Experimental data published in PubChem BioAssay AID504840 (Johns Hopkins Ion Channel Center, 2011).
Screen size: about 1,500 compounds; about 890 (59%) were called active.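 The calls were made as follows: active = inhibition of the choline-evoked signal at any tested dose together with a fitted dose-response curve; inactive = no inhibition at any dose or no curve.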 So high a share suggests a set chosen from earlier hits. The list is a sample of the results. Measured potencies and affinities stand elsewhere.

biological target: High affinity choline transporter 1 (Homo sapiens) (UniProt Q9GZV3); experiment: CHT inhibitors, dose response, cell-based, 5-point CRC, membrane potential dye (AID 504840); details: HEK293-CHT, choline-induced depolarization, CHT with LV-to-AA double alanine mutation; series mostly up to 37 µM
Sequence (Q9GZV3 whole entry, looked up): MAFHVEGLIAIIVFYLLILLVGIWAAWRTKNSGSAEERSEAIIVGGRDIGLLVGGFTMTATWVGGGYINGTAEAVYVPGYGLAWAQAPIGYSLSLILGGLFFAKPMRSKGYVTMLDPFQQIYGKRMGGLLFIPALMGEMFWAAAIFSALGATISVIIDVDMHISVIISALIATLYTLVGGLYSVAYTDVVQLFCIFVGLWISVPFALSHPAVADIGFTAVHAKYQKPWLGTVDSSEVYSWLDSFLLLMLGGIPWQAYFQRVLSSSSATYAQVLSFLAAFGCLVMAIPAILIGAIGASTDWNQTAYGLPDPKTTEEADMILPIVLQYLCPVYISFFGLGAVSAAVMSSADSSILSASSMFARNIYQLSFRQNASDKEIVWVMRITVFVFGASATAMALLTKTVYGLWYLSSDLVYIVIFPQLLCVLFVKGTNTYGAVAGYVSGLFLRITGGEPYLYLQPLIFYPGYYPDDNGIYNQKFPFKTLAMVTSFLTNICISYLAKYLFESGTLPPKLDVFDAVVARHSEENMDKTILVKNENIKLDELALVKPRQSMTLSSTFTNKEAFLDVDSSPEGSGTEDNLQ

outcome, inactive:
C/C(=N\NC(=O)c1ccccc1O)C1C(=O)c2ccccc2C1=O
COC(=O)C1CN(C(=O)C(C)Oc2ccccc2Cl)c2ccccc2O1 (stereo unspecified)
CC(NC(=O)Cn1nc(-c2ccccc2)c2ccccc2c1=O)c1ccccc1 (stereo unspecified)
O=c1c2cc(Br)ccc2nc(-c2cccc(C(F)(F)F)c2)n1O
CCn1c(SCC(=O)N=Nc2c(O)[nH]c3ccccc23)nc2ccccc21
OC(CNCC#Cc1ccccc1)c1ccccc1 (stereo unspecified)
Cc1ccc(N2CCN(C(=O)C3CCCN(c4ncnc5c4nc4n5CCCCC4)C3)CC2)c(C)c1 (stereo unspecified)
O=C(C1CCCN(c2ncnc3c2nc2n3CCCCC2)C1)N1CCN(c2cccc(Cl)c2)CC1 (stereo unspecified)
O=C(Nc1cc(F)ccc1F)C1CCCN(c2ncnc3c2nc2n3CCCCC2)C1 (stereo unspecified)
COc1ccc(Cl)cc1NC(=O)C1CCCN(c2ncnc3c2nc2n3CCCCC2)C1 (stereo unspecified)
O=C(c1cccs1)C1C(c2ccc(Br)cc2)NC(=S)NC1(O)C(F)(F)F (stereo unspecified)
COc1ccc(Cl)c2sc(N(CCN(C)C)C(=O)c3ccc4c(c3)OCCO4)nc12
Cc1[nH]n(-c2ccccc2)c(=O)c1N=Nc1c(O)cc(S(=O)(=O)N(C)C)c2ccccc12
COc1cccc(N2CCN(c3ncnc4c3[nH]c3ccc(F)cc34)CC2C)c1 (stereo unspecified)
COCCNc1c2c(nc3c(-c4ccccc4)c(C)nn13)CCCC2
CN1CCN(Cc2ccc(Sc3ccc(Cl)cc3)c([N+](=O)[O-])c2)CC1
CCOC(=O)N1CCN(C(=O)CCCn2c(=S)[nH]c3ccc(Br)cc3c2=O)CC1
CC1=NN(C(=O)c2ccc(Br)cc2)C(O)(C(F)(F)OC(F)(F)F)C1 (stereo unspecified)
O=C(Nc1ccccc1O)c1ccccc1O
CCc1nc(NCc2ccccn2)c2oc3ccccc3c2n1
O=C1c2ccccc2C(=O)c2c(Nc3ccc(CCO)cc3)ccc(O)c21
COc1cc(C(CCN2CCCC(C)C2)c2c(OC)cc(OC)c3c(-c4ccccc4)cc(=O)oc23)cc(OC)c1OC (stereo unspecified)
O=C(CCCSc1nc2ccccc2[nH]1)N1CCN(c2ccccc2)CC1
Cc1cc(C)nc(SCc2cc(=O)c(OC(=O)c3ccc(S(=O)(=O)N4CCCC4)cc3)co2)n1
CN1CCN(c2ccc(S(=O)(=O)N3CCCCC3)cc2NC(=O)CSCc2ccccc2)CC1
CC(C)[C@H](NC(=O)c1ccccc1)C(=O)OCC(=O)c1ccc2c(c1)NC(=O)CO2
O=C(CCl)N(c1ccc(Cl)cc1)c1c[nH]c2ccccc12
O=C(Nc1cc([N+](=O)[O-])ccc1O)c1cccc([N+](=O)[O-])c1
Oc1ccc(-c2nc(-c3ccc(O)c(O)c3)cs2)cc1
Cc1cccc2sc(N(CCCN(C)C)C(=O)c3ccc(Cl)s3)nc12
Cc1oc(C(=O)O)cc1COc1ccc2c3c(c(=O)oc2c1C)CCC3
O=[N+]([O-])c1ccc(O)c(/C=N/NC2=NS(=O)(=O)c3ccccc32)c1
c1cc(Nc2ncnc3sccc23)cc(-c2nnc3n2CCCCC3)c1
O=c1c2cc(NC(=S)NC3CCCCC3)ccc2nc2n1CCCCC2
CCCn1c(=O)c2c(nc3n2CCCN3CCc2ccc(OC)c(OC)c2)n(C)c1=O
O=C(NNc1ccc(C(F)(F)F)cc1[N+](=O)[O-])c1ccc(NS(=O)(=O)c2ccc(F)cc2)cc1
O=C(NCc1nc(-c2ccccc2)cs1)c1ccccc1
O=C(NNc1nc(-c2ccccc2)cs1)c1ccc(F)cc1
C=CCNC(=O)c1onc(CSc2ccc(C(C)C)cc2)c1C(=O)O
CC(=O)C(Sc1nn(C)c(=S)s1)C(=O)Nc1ccccc1 (stereo unspecified)
CN1CCN(CCOCCOc2ccc(Br)cc2Cl)CC1
CCOc1cc(/C=C2\N=C(SC)SC2=O)cc([N+](=O)[O-])c1OC(C)=O
COC(=O)C(C)Sc1nc2c(c(=O)[nH]c(=O)n2C)n1CCC(C)C (stereo unspecified)
O=S(=O)(Nc1nc(-c2ccccc2)cs1)c1cccc(C(F)(F)F)c1
O=C(Nc1nc(-c2ccccc2)cs1)c1ccc(=O)[nH]c1
N#Cc1ccc(C2=NC(C(F)(F)F)(C(F)(F)F)c3c(n(Cc4ccco4)c(=O)[nH]c3=O)N2)cc1
O=C(Nc1ccc(S(=O)(=O)NC2=NCCCCC2)cc1)C1COc2ccccc2O1 (stereo unspecified)
O=C(CC1C(=O)NCCN1C(=O)Nc1ccccc1)Nc1cc(Cl)cc(Cl)c1 (stereo unspecified)
CCCCc1cc(=O)oc2cc(O)cc(O)c12
CN1CCN(CC(=O)Nc2nc(-c3c[nH]c4ccccc34)cs2)CC1
Nc1cc(N2CCCCCC2)c2nonc2c1[N+](=O)[O-]
O=C(NNc1ccc([N+](=O)[O-])cc1[N+](=O)[O-])c1ccco1
COc1ccc2c(c1)c(C(O)CN1CCC(Cc3ccccc3)CC1)c(C)n2C (stereo unspecified)
CC1(C)c2cc(Cl)ccc2-n2c1cc(O)c(-c1ccccc1)c2=O
CCOC(=O)c1c(CCl)nc2ccccc2c1C
CCCCCn1c(CCNC(=O)CCC)nc2ccccc21
Cc1occc1C(=O)NNC(=S)NC(=O)COc1ccc(Cl)cc1Cl
Cc1occc1C(=O)NNS(=O)(=O)c1ccc([N+](=O)[O-])cc1
O=C(O)c1ccccc1-c1ccccc1C(=O)Nc1ccc(-c2nc3cc(Cl)ccc3o2)cc1
Cc1cccc(N2CCN(C(=O)C3CCN(c4ncnc5c4nc4n5CCCCC4)CC3)CC2C)c1 (stereo unspecified)
CCn1c(SCC(=O)c2ccccc2)nnc1-c1cccs1
CCC(Sc1nnc(-c2ccc(C)c(Cl)c2)n1CC)C(=O)Nc1nccs1 (stereo unspecified)
Cc1c(O)ccc(/C(Cc2ccc3ccccc3n2)=N\N)c1O
C=CCNc1nc(SCC=C)nc2ccsc12
N#C/C(=C(/O)CCl)c1nc(-c2ccccc2)cs1
O=C(c1cccc(Oc2ccc([N+](=O)[O-])cc2Cl)c1)N1CCCCC1
COc1ccc(Nc2nc3ccccc3n2C)cc1
S=C(NCc1ccccn1)Nc1ccc(Cl)cc1Cl
O=C(Nc1ccc(Br)cc1Cl)Nn1cnnc1
COc1ccc(CN(C(=O)c2cccs2)C(C(=O)NC2CCCCC2)c2ccc3ncccc3c2)cc1 (stereo unspecified)
COc1ccc(CN(C(=O)c2ccc3c(c2)OCCO3)C(C(=O)NC2CCCCC2)c2ccc3ncccc3c2)cc1 (stereo unspecified)
O=C(NCCc1ccc2c(c1)OCCO2)c1cc2ccccc2o1
O=C(NC1CCCCC1)C(c1ccc2ncccc2c1)N(Cc1ccc(F)cc1)C(=O)c1ccc2c(c1)OCCO2 (stereo unspecified)
NC1=NC2(CCCCCC2)n2c(nc3ccccc32)N1
Cc1ccc(-c2csc3ncn(CC#N)c(=O)c23)cc1
CC1=C(C(=O)Nc2cccc(C(=O)NC3CCCC(C)C3C)c2)SCCO1 (stereo unspecified)
Cc1ccc(NNC(=O)c2cccs2)cc1Cl
Cc1ccc(Nc2cc(C(=O)NCCCN3CCOCC3)c3ccccc3n2)cc1C
CCNc1nc2[nH]c(=O)c3c(c2s1)OC(N)=C(C#N)C3c1ccc(C)cc1 (stereo unspecified)
Cc1noc(C)c1COC(=O)c1ccc(F)c(S(=O)(=O)N2CCCCC2)c1
CCc1nnc(NC(=O)c2cc(S(=O)(=O)N(CC)CC)ccc2Cl)s1
CC[N+]1(CC)CC2=Cc3c(ccc4ccccc34)CC2C1 (stereo unspecified)
O=C(CN1CCN(Cc2ccc(Cl)cc2)CC1)N1CCc2ccccc21
CCc1ccc(NCc2nc(-c3ccccc3)no2)cc1
Cc1ccc(-c2noc(CNc3ccccc3)n2)cc1
O=C(CCCN1C(=O)CSc2ncccc21)N1CCN(c2cccc(C(F)(F)F)c2)CC1
CC(C)c1cc(C(=O)N2CCCC(CCC(=O)N3CCN(c4ccccn4)CC3)C2)no1 (stereo unspecified)
COC(=O)c1ccc(C(=O)N2CCCC(Nc3ccc(C(C)C)cc3)C2)nc1 (stereo unspecified)
O=C(c1cc(COc2ccc(F)cc2Cl)on1)N1CCC(c2ccncc2)CC1
CCN(Cc1ccncc1)C(=O)c1cc(COc2c(C)cccc2C)on1
CC(C)n1cnc2c(N(C)c3cccc(Cl)c3)nc(N(CCO)CCO)nc21
N#C/C(=N\Nc1ccc([N+](=O)[O-])cc1)C(N)=S
N#C/C(=N\Nc1ccc(F)cc1)C(=O)C1CC1
CC(NC(=O)C1c2ccccc2Oc2ccccc21)C1CCCO1 (stereo unspecified)
CN(Cc1ccccc1)c1ccc(C(CC(N)=O)NC(=O)c2ccc(Br)cc2)cc1[N+](=O)[O-] (stereo unspecified)
O=C(O)c1ccc(N2C(=O)CSC2=S)cc1
CCC(=O)Nc1cc(Cl)ccc1N1CCN(C(=O)CC)CC1
Cc1ccc(Cl)cc1N1CCN(C(=O)Cc2c(C(=O)O)[nH]c3ccc(Cl)cc23)CC1
O=C(CCC(=O)N1CCN(c2ccccc2F)CC1)N1CCN(c2ccc(F)cc2)CC1
NC(N)=N/N=C/c1ccc(Cl)c(Cl)c1
O=C1OCCC1Sc1nc(-c2ccccc2)cs1 (stereo unspecified)
Cc1csc(C(C#N)C(=O)c2cc3ccccc3o2)n1 (stereo unspecified)
CC(C)n1c(=S)[nH]c2cc(C(F)(F)F)ccc21
CCCCNS(=O)(=O)c1ccc(NC(=O)c2c(-c3ccccc3Cl)noc2C)cc1
Cc1noc(NC(=O)c2c(-c3c(Cl)cccc3Cl)noc2C)c1[N+](=O)[O-]
Cc1cc(C)cc(OCC(O)CN2CCC(CN3C(=O)c4cccc5cccc(c45)C3=O)CC2)c1 (stereo unspecified)
